Common to all, as to assay: NCI-60 one-dose screen, 48 h (100 = growth as untreated, 0 = no growth, -100 = all killed)
The test system of one assay is T-47D breast. To be noted: 10 µM unless noted.
In the next assay the test system is BT-549 breast. The note with it: 10 µM unless noted.
A further assay relates to MDA-MB-435 melanoma. To be noted: 10 µM unless noted.
In another assay the test system is SW-620 colon. The note with it: 10 µM unless noted.
The subject of a further assay is MCF7 breast. To be noted: 10 µM unless noted.
A further assay relates to HCC-2998 colon. The note with it: 10 µM.
The next assay relates to KM12 colon. The note with it: 10 µM unless noted.
For a further assay, the system named is HCT-116 colon. The note with it: 10 µM unless noted.

The values below come from PubChem BioAssay (NCI).

SMILES strings stand for the structures. This is part of a sample that, as a whole, favours compounds with a hit. Of some 83,000 tested, about 20% had one in any assay.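 Single-dose data. Exposure time 48 hours. Values below 10 considered active.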 Unmarked numbers belong to inactive results. Activity calls are given as the source filed them.

With `Nc1ncnc2c1ccn2-c1cccc(NC(=O)c2ccc(N3CCOCC3)c(C(F)(F)F)c2)c1`, the growth with T-47D breast was 32.2%; in the assay with BT-549 breast it was 57.5%; in the assay on MDA-MB-435 melanoma it was 53.7%; in the assay with SW-620 colon, 66.5%; with MCF7 breast, 67.1%; with HCC-2998 colon, 62.6%. Moreover, the growth in the assay on KM12 colon was 31%.
Take `CCN(CCCOc1ccc2c(Nc3cc(CC(=O)Nc4cccc(F)c4)[nH]n3)ncnc2c1)CCOP(=O)(O)O`: the growth with T-47D breast is 73.6%; with BT-549 breast it was 75.9%; with MDA-MB-435 melanoma, 69.2%; in the assay on SW-620 colon it was 35.8%; with MCF7 breast, 46.6%; in the assay with HCC-2998 colon, 61.4%. For the same compound, in the assay with KM12 colon, the growth is 21.4%.
Consider `COc1ccc(COc2cc3oc(=O)c4cc(C(C)O)ccc4c3cc2OC)cc1` (stereo unspecified), for which the growth in the assay with T-47D breast is 44.2%; with BT-549 breast it was 59.8%; in the assay on MDA-MB-435 melanoma, 3.55% (active); in the assay with SW-620 colon, 49.7%; with MCF7 breast, 45.6%; with HCT-116 colon, 49%. Also, the growth in the assay with KM12 colon was 53%.
In the case of `FC(F)c1nc2ccccc2n1-c1nc(N2CCOCC2)nc(N2CCOCC2)n1`, the growth in the assay on T-47D breast was -36.1% (active); in the assay with BT-549 breast, -8.49% (active); in the assay with MDA-MB-435 melanoma, -8.55% (active); in the assay on SW-620 colon, 13.4%; in the assay with MCF7 breast, 1.28% (active); in the assay with HCT-116 colon, 14%. The growth in the assay with KM12 colon was 3.42% (active).
Take `COc1cc2ncnc(Nc3cccc(Cl)c3F)c2cc1OC(=O)N1CCN(C)C[C@H]1C`: the growth with T-47D breast was 28.5%; with BT-549 breast, 93.8%; in the assay on MDA-MB-435 melanoma, 94.3%; with SW-620 colon it was 94.2%; in the assay on MCF7 breast, 63.2%; in the assay on HCT-116 colon it was 87.5%. Besides, the growth with KM12 colon is 87.8%.
With `COc1cc(NCCCN)c2ncccc2c1`, the growth with T-47D breast was 91.9%; in the assay with BT-549 breast, 74.9%; in the assay with MDA-MB-435 melanoma, 83.8%; in the assay with SW-620 colon, 79.1%; with MCF7 breast, 90.1%; with HCC-2998 colon, 83.5%. In addition, in the assay with KM12 colon, the growth was 68.2%.
Turning to `CCOC(=O)Sc1ncnc2nc[nH]c12`, the growth in the assay on T-47D breast was 34.7%; in the assay with BT-549 breast, 50.7%; in the assay with MDA-MB-435 melanoma, 33.3%; in the assay on SW-620 colon, 68.5%; with MCF7 breast it was 18.7%; in the assay on HCC-2998 colon, 26.4%. The growth with KM12 colon was 59.3%.
For the compound `C[C@H]1Oc2cc(cnc2N)-c2c(nn(C)c2C#N)CN(C)C(=O)c2ccc(F)cc21`, the growth in the assay with T-47D breast is 84.4%; in the assay on BT-549 breast it was 103%; in the assay on MDA-MB-435 melanoma it was 80%; in the assay with SW-620 colon, 90.4%; in the assay on MCF7 breast it was 60%; in the assay on HCT-116 colon, 68.7%. Also, the growth in the assay with KM12 colon was 9.06% (active).
As for `CCN1CCN(c2cc(C)nc(N(CCCNc3ccnc4cc(Cl)ccc34)Cc3cccs3)n2)CC1`, the growth in the assay with T-47D breast is -18.7% (active); with BT-549 breast, -20.6% (active); in the assay with MDA-MB-435 melanoma, -79.8% (active); with SW-620 colon, -8.17% (active); in the assay with MCF7 breast, 12.3%; with HCC-2998 colon it was -27.2% (active). In addition, in the assay with KM12 colon, the growth was 35.4%.
Regarding `CC(=O)C1=C(C)NC(SCc2nnc(-c3ccc(C)cc3)o2)=NC1c1ccc(F)cc1` (stereo unspecified), the growth is 74.4% with T-47D breast; 86.1% in the assay on BT-549 breast; 107% with MDA-MB-435 melanoma; 110% with SW-620 colon; 95.4% in the assay on MCF7 breast; 104% with HCC-2998 colon. For the same compound, the growth with KM12 colon is 100%.
Regarding `Cc1sc2c(c1C)c(=O)nc1c(-c3nc4ccccc4s3)n[nH]n12`, the growth is 85.2% in the assay with T-47D breast; 101% in the assay on BT-549 breast; 110% in the assay on MDA-MB-435 melanoma; 104% with SW-620 colon; 79.6% in the assay on MCF7 breast; 96.3% in the assay with HCC-2998 colon. The growth in the assay with KM12 colon was 98.7%.
As for `Cc1ccc(-c2nc3ccc(Cl)cn3c2NC2CCCCC2)o1`, the growth is 58.1% in the assay with T-47D breast; 105% in the assay with BT-549 breast; 97.2% with MDA-MB-435 melanoma; 82.9% with SW-620 colon; 72.1% in the assay with MCF7 breast; 102% in the assay on HCC-2998 colon. Further, the growth with KM12 colon was 89.2%.
Turning to `CC(C)(C)c1ccc(Cn2cc(CSc3nc4ccccc4s3)nn2)cc1`, the growth in the assay with T-47D breast was 73.4%; in the assay on BT-549 breast it was 87.7%; in the assay on MDA-MB-435 melanoma it was 106%; with SW-620 colon, 97.3%; in the assay on MCF7 breast, 91.4%; in the assay with HCC-2998 colon it was 104%. Further, in the assay on KM12 colon, the growth is 101%.
For `C[C@@H](NC(=O)c1ncnc(N)c1Cl)c1ncc(C(=O)Nc2cc(C(F)(F)F)c(Cl)cn2)s1`, the growth is 92.2% in the assay on T-47D breast; 110% in the assay with BT-549 breast; 39.3% in the assay on MDA-MB-435 melanoma; 56.9% in the assay with SW-620 colon; 96.2% in the assay on MCF7 breast; 69.4% in the assay on HCC-2998 colon. Besides, the growth in the assay on KM12 colon is 75.1%.
With `Cc1nc(N)sc1-c1ccnc(Nc2ccc(N3CCOCC3)cc2)n1`, the growth is 29.8% with T-47D breast; 17.3% with BT-549 breast; 67.2% with MDA-MB-435 melanoma; 41.4% with SW-620 colon; 27.2% with MCF7 breast; 77.8% in the assay on HCC-2998 colon. The growth in the assay on KM12 colon is 23.7%.
Regarding `CC[C@H](Nc1ncnc2nc[nH]c12)c1nc2cccc(F)c2c(=O)n1-c1ccccc1`, the growth with T-47D breast was -4.25% (active); in the assay with BT-549 breast, 40.2%; in the assay on MDA-MB-435 melanoma, 82.6%; with SW-620 colon, 78.3%; in the assay with MCF7 breast, 54.4%; with HCC-2998 colon it was 85.9%. In addition, the growth in the assay with KM12 colon was 84.6%.
With `COc1cccc(NC(=O)Nc2ccc(Nc3ncnc4sc5c(c34)CCN(C(=O)CCl)C5)cc2)c1`, the growth in the assay on T-47D breast is 86.6%; in the assay with BT-549 breast, 99.1%; with MDA-MB-435 melanoma it was 109%; in the assay on SW-620 colon, 102%; with MCF7 breast, 87.3%; in the assay on HCC-2998 colon it was 115%. In addition, the growth with KM12 colon is 98.1%.
Consider `O=C(COc1ccc(/C=C2\Cc3ccc(Cl)cc3C2=O)cc1)Nc1nccs1`, for which the growth with T-47D breast was 85.2%; in the assay on BT-549 breast, 106%; with MDA-MB-435 melanoma, 113%; with SW-620 colon, 106%; with MCF7 breast, 89%; with HCT-116 colon, 91.3%. In addition, in the assay on KM12 colon, the growth is 115%.
On to `C=CC[n+]1c(/C=C/C=C2\N(C)c3ccccc3C2(C)C)sc2ccc(OC)cc21`, for which the growth with T-47D breast was 12.1%; in the assay on BT-549 breast it was 14.6%; in the assay with MDA-MB-435 melanoma it was 12.8%; in the assay on SW-620 colon, 19.9%; in the assay with MCF7 breast, 6.97% (active); in the assay on HCC-2998 colon, 30.2%. For the same compound, the growth in the assay on KM12 colon was 13.4%.
Take `Cc1ccc(C(=O)Nc2ccc(CN3CCN(C)CC3)c(C(F)(F)F)c2)cc1C#Cc1cnc2cccnn12`: the growth with T-47D breast was -70.9% (active); in the assay on BT-549 breast, -97.7% (active); with MDA-MB-435 melanoma it was -98.2% (active); in the assay on SW-620 colon, -87.6% (active); with MCF7 breast, -74.1% (active); in the assay with HCC-2998 colon, -91.8% (active). Besides, the growth with KM12 colon is -91.3% (active).
`O=C(c1ccc(/C=C/c2n[nH]c3ccccc23)cc1)N1CCNCC1`: the growth with T-47D breast is 84.1%; in the assay on BT-549 breast, 22.6%; with MDA-MB-435 melanoma, 38.7%; with SW-620 colon, 11.7%; in the assay on MCF7 breast, 24%; with HCC-2998 colon, 66.3%. Besides, the growth in the assay with KM12 colon is 8.09% (active).
As to `CC/C(=C(\c1ccc(OCCN2CCCCCCC2)cc1)c1ccc(OC(=O)C2CCCCC2)cc1)c1ccc(Cl)cc1`, the growth was 77.4% with T-47D breast; 116% in the assay on BT-549 breast; 99.8% in the assay on MDA-MB-435 melanoma; 95.5% with SW-620 colon; 48.5% in the assay on MCF7 breast; 109% in the assay on HCC-2998 colon. Also, the growth in the assay with KM12 colon is 97.1%.
As to `CO[C@H]1C[C@@H]2CC[C@@H](C)[C@@](O)(O2)C(=O)C(=O)N2CCCC[C@H]2C(=O)O[C@H]([C@H](C)C[C@@H]2CC[C@@H](OCCO)[C@H](OC)C2)CC(=O)[C@H](C)/C=C(\C)[C@@H](O)[C@H](OC)C(=O)[C@H](C)C[C@H](C)\C=C/C=C/C=C/1C`, the growth was 7.51% (active) in the assay on T-47D breast; 42.3% with BT-549 breast; 56.4% with MDA-MB-435 melanoma; 53.7% in the assay with SW-620 colon; 35.8% in the assay on MCF7 breast; 66% with HCC-2998 colon. The growth with KM12 colon was 55.3%.
In the case of `COc1ccc(-c2cc3c(C)nc(N)nc3n(C3CCC(OCCO)CC3)c2=O)cn1` (stereo unspecified), the growth was -50.5% (active) in the assay on T-47D breast; -18.1% (active) in the assay with BT-549 breast; -18.5% (active) in the assay with MDA-MB-435 melanoma; 7.56% (active) in the assay on SW-620 colon; 1.58% (active) with MCF7 breast; -0.799% (active) with HCC-2998 colon. Further, in the assay with KM12 colon, the growth was 5.53% (active).
Regarding `NC(=O)Nc1cc(-c2cccc(F)c2)sc1C(=O)N[C@H]1CCCNC1`, the growth in the assay with T-47D breast was 15.1%; with BT-549 breast it was -60.9% (active); in the assay on MDA-MB-435 melanoma, -25.8% (active); in the assay with SW-620 colon, -7.1% (active); with MCF7 breast it was 14.3%; in the assay on HCC-2998 colon it was -34.6% (active). Besides, the growth in the assay on KM12 colon is 1.83% (active).
For the compound `Nc1nc(N)c2nc(-c3cccc(O)c3)c(-c3cccc(O)c3)nc2n1`, the growth was 2.15% (active) in the assay with T-47D breast; 47.8% in the assay on BT-549 breast; 97.4% in the assay with MDA-MB-435 melanoma; 90.8% in the assay on SW-620 colon; 70.1% in the assay on MCF7 breast; 94.6% with HCC-2998 colon. In the assay on KM12 colon, the growth is 90.6%.
Consider `Cn1c(Nc2ccc(C(F)(F)F)cc2)nc2cc(Oc3ccnc(-c4ncc(C(F)(F)F)[nH]4)c3)ccc21`, for which the growth in the assay on T-47D breast was 48.5%; with BT-549 breast it was 37.5%; in the assay with MDA-MB-435 melanoma, 28.8%; in the assay on SW-620 colon it was 65.5%; with MCF7 breast it was 82.3%; in the assay with HCC-2998 colon, 73%. In addition, the growth in the assay with KM12 colon was 58.3%.
`CCCCCCCC(=O)SCC/C=C/[C@@H]1CC(=O)NCc2cccc(n2)C2=N[C@@](C)(CS2)C(=O)N[C@@H](C(C)C)C(=O)N1`: the growth with T-47D breast is -7.49% (active); in the assay on BT-549 breast, 41.4%; in the assay with MDA-MB-435 melanoma, 19.6%; in the assay on SW-620 colon it was 69.3%; with MCF7 breast, 28.3%; in the assay on HCC-2998 colon, 12.6%. Also, in the assay on KM12 colon, the growth is 24.9%.
